PubChem BioAssay (NCATS)
Inconclusive results are not listed. Active and inactive are the calls of the source. Calls follow the shape of the dose curve; as a rule, active = well fitted curve in the direction sought with a large enough effect; inconclusive = small, poorly fitted or top-dose-only effect, or another doubt; inactive = no such curve, though single readings can be large; an effect the other way counts as inactive or inconclusive.

Experiments:
[1] = Cellular Toxicity (caspase-3) Mesangial (AID 660); settings: mesangial cells, normalized: DMSO 0%, 100 µM tamoxifen 100%; at 91.7 µM (top of the series);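 also: combined caspase 3 and 7 activity read by Caspase-Glo luminescence; cells exposed to compound for 16 h before the caspase read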
Method in brief: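 Caspase 3/7 activation measured by Caspase-Glo 3/7 luminescence (20 min, room temperature) following 16 h exposure of mesangial cells (1000/well); AC50 from Hill-equation fit, normalized to DMSO and 100 uM tamoxifen.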

[2] = Cellular Toxicity (caspase-3) H-4-II-E (AID 663); settings: H-4-II-E rat hepatoma, scaled: DMSO 0%, 100 µM tamoxifen 100%; at 92.2 µM (top of the series);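 also: cells exposed to compound for 16 hr before readout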
Method in brief: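 Caspase 3/7 activation measured in H-4-II-E cells in complete culture medium after 16 hr treatment at 37 °C, using luciferase-coupled substrate readout; AC50 values come from Hill-equation fits of normalized concentration-response data.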

[3] = Cellular Toxicity (caspase-3) Hek293 (AID 664); settings: HEK293 caspase-3 activation, DMSO = 0%, 100 µM tamoxifen = 100%; at 92.2 µM (top of the series);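 also: cells exposed to compound for 16 h at 37 °C before readout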
Method in brief: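 Concentration-response qHTS: caspase 3/7 activation measured by luminescent aminoluciferin substrate cleavage after 16 h compound exposure of Hek 293 cells. AC50 from Hill equation, with DMSO as basal and 100 uM tamoxifen as 100%.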

[4] = Cellular Toxicity (caspase-3) N2a (AID 665); settings: N2a cells, luminescence, normalized: DMSO 0%, 10 µM staurosporine 100%; series mostly up to 92.2 µM;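 also: compound exposure lasted 16 h at 37 °C before readout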
Method in brief: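 Caspase-3/7 activation measured as luminescence from Caspase-Glo reagent (1 h, room temperature) after 16 h compound exposure of mouse N2a cells. AC50 values from Hill-equation concentration-response, scaled between DMSO and 10 uM staurosporine.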

[5] = Cellular Toxicity (caspase-3) NIH 3T3 (AID 666); settings: NIH 3T3 caspase-3 activation, apoptosis/toxicity, 0% DMSO, 100% is 100 µM tamoxifen; series mostly up to 92.2 µM;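 also: caspase signal read after 16 h compound exposure; 0% = DMSO basal and 100% = 100 µM tamoxifen stimulation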
Method in brief: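 Caspase-Glo 3/7 luminescence reported caspase activation in 1000 NIH 3T3 cells/well after 16 h compound exposure at 37 C. DMSO set basal and 100 uM tamoxifen set 100% stimulation; concentration-response modeled with the Hill equation for AC50.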

[6] = Cellular Toxicity (caspase-3) Renal Proximal Tubule (AID 667); settings: renal proximal tubule cells, primary cells freshly taken from rat; Potency: caspase-3 activation; series mostly up to 91.7 µM;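 also: cells exposed to compound for 16 hours at 37 °C before detection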; also: potency is read from the fitted curve at half-maximal effect
Method in brief: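 In qHTS format, rat primary proximal tubule cells seeded at 1000 per well are exposed to compounds for 16 hours at 37 °C. An increase in Caspase-Glo 3/7 luminescence indicates caspase activation.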

[7] = molecular target: Cytochrome P450 3A4 (Homo sapiens) (UniProt P08684); assay: qHTS Assay for Inhibitors and Substrates of Cytochrome P450 3A4 (AID 884); settings: recombinant CYP3A4, Luciferin-PPXE luminescence; series mostly up to 57.1 µM; also: % is scaled to controls: 0 for no effect and ±100 for the full control effect; nearly all actives have a fitted effect of over 50% in size
Sequence of Cytochrome P450 3A4 (Homo sapiens) (P08684 whole entry, looked up): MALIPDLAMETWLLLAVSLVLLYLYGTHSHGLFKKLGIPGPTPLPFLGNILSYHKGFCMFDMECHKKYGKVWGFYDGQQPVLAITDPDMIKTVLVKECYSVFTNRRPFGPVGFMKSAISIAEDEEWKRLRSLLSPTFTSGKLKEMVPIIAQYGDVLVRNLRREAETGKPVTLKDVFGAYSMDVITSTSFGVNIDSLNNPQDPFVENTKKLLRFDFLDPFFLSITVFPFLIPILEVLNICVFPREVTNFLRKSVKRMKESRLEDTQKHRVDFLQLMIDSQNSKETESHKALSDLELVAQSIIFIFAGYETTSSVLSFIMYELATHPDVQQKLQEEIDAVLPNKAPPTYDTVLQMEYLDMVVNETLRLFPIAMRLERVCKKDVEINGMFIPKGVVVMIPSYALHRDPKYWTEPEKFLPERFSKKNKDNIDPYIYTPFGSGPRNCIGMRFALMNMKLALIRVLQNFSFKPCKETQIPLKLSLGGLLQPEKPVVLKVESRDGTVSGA
Method in brief: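 Luminescent readout of luciferin produced by CYP3A4 (20 nM) dealkylation of Luciferin-PPXE, 25 uM (its KM). NADPH-driven reaction ran 60 min at RT after 10 min compound preincubation; data scaled to 57 uM ketoconazole as 100% inhibition.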

[8] = Cell Viability - LYMP2-001 (AID 921); settings: LYMP2-001 lymphoblastoid cell viability; series mostly up to 92.2 µM;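 also: cells exposed to compound for 24 h at 37 °C; 0% = DMSO only and full inhibition = tetraoctylammonium bromide control wells; nearly all actives have a fitted effect of over 70% in size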
Method in brief: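 qHTS, 1536-well; lymphoblastoid cells, 24 hr compound, 37 C; ATP by CellTiter-Glo, 30 min RT; luminescence; Hill-fit AC50.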

[9] = molecular target: Cytochrome P450 3A4 (Homo sapiens) (UniProt P08684); assay: qHTS Assay for Activators of Cytochrome P450 3A4 (AID 885); settings: recombinant CYP3A4, Luciferin-PPXE luminescence, 60 min; series mostly up to 57.1 µM; also: nearly all actives have a fitted effect of over 65% in size
Method in brief: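 Human CYP3A4 dealkylates Luciferin-PPXE to luciferin, which luciferase detection converts to light. Substrate was at its KM (25uM), buffer 200mM KPO4, reaction 60 min at RT.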

ICCc1ccccc1
inactive: caspase-3 activation [1] 0.262% | caspase-3 activation [2] 0.877% | caspase-3 activation [3] 3.13% | outcome [4] | outcome [5] | Potency [6] | Potency [7] | Potency [8]

CC(=C/C=C/C(C)=C/C=C/C=C(C)/C=C/C=C(C)/C=C/C(=O)O)/C=C/C(=O)O
inactive: caspase-3 activation [1] -0.768% | caspase-3 activation [2] 0.467% | caspase-3 activation [3] -1.17% | outcome [4] | outcome [5] | Potency [6] | Potency [7] | Potency [8]

C=C(C)C(=O)OCC(C)C
inactive: caspase-3 activation [1] 1.08% | caspase-3 activation [2] 0.664% | outcome [4] | outcome [5] | Potency [6] | Potency [7] | Potency [8]

OCCO
inactive: caspase-3 activation [1] -0.444% | caspase-3 activation [2] -0.0515% | caspase-3 activation [3] 0.819% | outcome [4] | outcome [5] | Potency [6] | Potency [7] | Potency [8]

Nc1cccc([N+](=O)[O-])c1
inactive: caspase-3 activation [1] -0.828% | caspase-3 activation [2] 0.491% | outcome [4] | outcome [5] | Potency [6]

CC1=C(/C=C/C(C)=C/C=C/C(C)=C\C=O)C(C)(C)CCC1
inactive: outcome [9]
active: caspase-3 activation [1] 90.3% | caspase-3 activation [2] 113% | Potency [6] 31.6 µM

CC(C)Cc1nccs1
inactive: caspase-3 activation [1] 1.49% | caspase-3 activation [2] 0.155% | caspase-3 activation [3] 2.01% | outcome [4] | outcome [5] | Potency [6] | Potency [7] | Potency [8]

Cc1ccc(C)c(N)c1
inactive: caspase-3 activation [1] 1.89% | caspase-3 activation [2] 3.4% | caspase-3 activation [3] 3.4% | outcome [4] | outcome [5] | Potency [6] | Potency [7] | Potency [8]

CCNc1cc(O)ccc1C
inactive: caspase-3 activation [1] 0.47% | caspase-3 activation [2] 1.36% | caspase-3 activation [3] 0.389% | outcome [4] | outcome [5] | Potency [6] | outcome [9] | Potency [8]

Nc1cc(S(=O)(=O)O)ccc1O
inactive: caspase-3 activation [1] 0.554% | caspase-3 activation [2] -0.224% | caspase-3 activation [3] -0.175% | outcome [4] | outcome [5] | Potency [6] | Potency [7] | Potency [8]

Cc1ccc2cccnc2c1
inactive: caspase-3 activation [1] 0.42% | caspase-3 activation [2] -0.588% | caspase-3 activation [3] 5.55% | outcome [4] | outcome [5] | Potency [6] | Potency [7] | Potency [8]

CCCC(Cl)CCCC(Cl)CCC(Cl)CCC(Cl)CCC(Cl)CCCC(Cl)CCC (stereo not given)
inactive: caspase-3 activation [1] 1.24% | caspase-3 activation [2] 0.272% | caspase-3 activation [3] -1.03% | outcome [4] | outcome [5] | Potency [6] | Potency [7] | Potency [8]

NS(=O)(=O)O
inactive: caspase-3 activation [1] 1.36% | caspase-3 activation [2] 1.83% | caspase-3 activation [3] 1.35% | outcome [4] | outcome [5] | Potency [7] | Potency [8]

CC(=O)c1ccccn1
inactive: caspase-3 activation [1] 0.864% | caspase-3 activation [2] 1.68% | caspase-3 activation [3] 0.0845% | outcome [4] | outcome [5] | Potency [6] | Potency [7] | Potency [8]

CCC(=O)/C=C/C1C(C)=CCCC1(C)C (stereo not given)
inactive: caspase-3 activation [1] 0.383% | caspase-3 activation [2] 2.63% | caspase-3 activation [3] 2.12% | outcome [4] | outcome [5] | Potency [6] | outcome [9] | Potency [8]

Fc1ccccc1
inactive: caspase-3 activation [1] -0.0832% | caspase-3 activation [2] -0.374% | caspase-3 activation [3] -1.91% | outcome [4] | outcome [5] | Potency [6] | Potency [7] | Potency [8]

C=CCn1c(=O)n(CC=C)c(=O)n(CC=C)c1=O
inactive: caspase-3 activation [1] -1.07% | caspase-3 activation [2] 0.22% | caspase-3 activation [3] -1.6% | outcome [4] | outcome [5] | Potency [6] | Potency [8]

OC/C(Br)=C(\Br)CO
inactive: caspase-3 activation [1] 0.44% | caspase-3 activation [2] -0.67% | caspase-3 activation [3] 0.816% | outcome [4] | outcome [5] | Potency [6] | Potency [7] | Potency [8]

C=CCCCC
inactive: caspase-3 activation [1] -0.265% | caspase-3 activation [2] 0.498% | caspase-3 activation [3] 1.21% | outcome [4] | Potency [7] | Potency [8]
